# Compound activity from PubChem.
# Most compounds without a hit are left out; they make up all but 7.3% or so of the library.
# FMDV antiviral – foot and mouth disease virus antiviral activity; FMDV antiviral cell-based qHTS; hit rate 1.2% among 410,000; Potency, µM (series often up to 57.9 µM), for the others: at the highest dose activity change, negative = inhibition, usual class: inhibitors; calls by dose curve; tested in HEK293T cells; note: read-out not given here; potency is the fitted concentration of half-maximal effect; nearly all actives have a fitted effect of over 45% in size
# HCMV inh – human cytomegalovirus inhibition; HFF cells, HCMV-luciferase reporter, 72 h; active compounds read low; activity change, negative = inhibition, % at 57.5 µM; hit rate 4.5% among 410,000; AID 1259415; in the data active = activity change below about -60%; inconclusive = no clear call, values can overlap the other calls; inactive = above about -39%
#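 Compounds were evaluated in HFFs infected with an HCMV luciferase reporter virus (MOI 1 PFU/cell). Luciferase in lysates collected 72 h post infection served as the replication measure.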
# Vaccinia Venus – vaccinia inhibition (Venus reporter) | hit rate 0.46% among 330,000 | Potency, µM (series often up to 36.5 µM), for the others: at the highest dose activity change, negative = inhibition, hits mostly inhibitors | Vaccinia virus Venus reporter expression, fluorescence; calls by dose curve; tested in A549 cells; note: potency is the fitted concentration of half-maximal effect; nearly all actives have a fitted effect of over 30% in size
# HCV inh – inhibitors of hepatitis C virus infection | Huh7.5.1 HCVcc-Cre infection, luciferase reporter, 44 h | Potency, µM (series often up to 41.8 µM), for inactives: top-dose activity change, negative = inhibition, usual class: inhibitors | hit rate 3.4% among 340,000 | AID 651820; active = well fitted inhibition curve with a large enough effect; inconclusive = small, poorly fitted or top-dose-only effect, or another doubt; inactive = no such curve, though single readings can be large or run the other way; note: potency is the fitted concentration of half-maximal effect
#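 Infectious HCV cell culture screen: compound-treated cells (1,000/well, pre-plated 4 h) are infected with HCVcc-Cre at roughly 0.5 moi and grown 44 h. Infection is quantified by luciferase signal after 15 min substrate incubation at room temperature.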
# Vaccinia mCherry – vaccinia inhibition (mCherry reporter); Potency, µM (doses to about 36.5 µM), without a hit: at the top dose activity change, negative = inhibition, most hits filed as inhibitors; hit rate 0.63% among 310,000; Vaccinia virus mCherry reporter infection, fluorescence; AID 720579; calls by dose curve; tested in A549 cells; note: potency is the fitted concentration of half-maximal effect; nearly all actives have a fitted effect of over 35% in size
# * = called active by the depositor; i = inactive; u = inconclusive; x = no result given; + = active, no number; [ ] = another dose, or the depositor's remark. % is set by controls: 0 for no effect and ±100 for the full control effect.
SMILES,FMDV antiviral,HCMV inh,Vaccinia Venus,HCV inh,Vaccinia mCherry
Fc1ccc(C(CCCn2nnc(-c3cccnc3)n2)c2ccc(F)cc2)cc1,u,-76*,u,u,u
CN1C(=O)C(C2(O)C(=O)Nc3ccccc32)c2ccccc21 (centres undefined),x,4,x,x,x
COc1ccc(-c2sc(NC(=O)c3ccc(C)cc3)nc2-c2ccc([N+](=O)[O-])cc2)cc1,-24%,6,-5%,0%,-8%
COC(=O)Cn1c(=O)c2c(nc3n2CCCN3CCc2ccccc2)n(C)c1=O,1%,-64*,-7%,-1%,-10%
CCOC(=O)c1sc(NC(=O)c2cc(-c3ccc(C)cc3)nc3ccccc23)c(C#N)c1C,u,-103*,-12%,12%,-16%
O=C(Nc1cc2c3c(c1)CC(=O)N3CCC2)c1ccc(Br)cc1,9%,0,-18%,-9%,-23%
COCCNc1nc(NCc2ccc(C)cc2C)c2sccc2n1,u,-36,-12%,x,-21%
O=C1c2cccc3c([N+](=O)[O-])ccc(c23)C(=O)N1c1ccc(Cl)cn1,25µM*,-105*,36%,10µM*,-10%
CC[C@H]1OC(=O)[C@H](C)C(=O)[C@H](C)[C@@H](O[C@@H]2O[C@H](C)C[C@H](N(C)C)[C@H]2O)[C@](C)(OC)C[C@@H](C)C(=O)[C@H](C)[C@H]2N(CCCCn3cnc(-c4cccnc4)c3)C(=O)O[C@]12C,-10%,x,-8%,x,-14%
Cc1cc2nc(C(C)(C)C)c(Cc3ccccc3C(F)(F)F)n2c(C)c1Br,-21%,8,9%,x,16%
c1ccc(-c2cc(-c3ccccc3)[n+](-c3ccccc3)c(-c3ccccc3)c2)cc1,18µM*,-101*,u,u,-40%
Cc1nn(-c2ccc(N3CCCC3)nn2)c(C)c1CCC(=O)NCc1ccccc1F,13%,u,-7%,x,-9%
Cc1noc(-c2ccc(Cl)cc2)c1C(=O)O/N=C(\N)c1ccc(C(C)(C)C)cc1,25µM*,-100*,-9%,u,-11%
COc1ccc(N(CC(=O)NCCSc2ccccn2)S(=O)(=O)c2ccc(C)cc2)cc1OC,22%,-60*,-11%,-15%,-12%
CC(C)CNC(=O)c1cccc(NC(=O)c2ccc(Cl)c([N+](=O)[O-])c2)c1,28µM*,-15,-10%,u,-9%
Cc1ccc(NC(=O)c2cc(C)n(-c3ccccc3)c2C)cc1,u,-93*,-14%,u,-7%
Clc1ccc(N=NN2CCOCC2)cc1,30%,7,-11%,5%,-5%
CCOC(=O)N1CCC(N2C(=O)c3ccccc3C2Nc2cc(OC)c(OC)c(OC)c2)CC1 (centres undefined),-10%,-17,-21%,7%,13%
COc1cc(CC(=O)Nc2cccc(S(=O)(=O)N(C)c3ccccc3)c2)cc(OC)c1OC,22µM*,u,x,10µM*,x
CCOc1cc(C2c3c(n[nH]c3C)C(=O)N2c2ccc(C)cc2)ccc1O (centres undefined),23%,-81*,x,u,x
COC(=O)[C@H](NC(=O)c1cc(-c2ccccc2)nc2ccccc12)c1ccccc1,-26%,-24,-5%,35µM*,-11%
CCOc1cc(/C=C/c2cccc[n+]2C)ccc1OCC(=O)Nc1ccc(C)cc1,-2%,-95*,-12%,-27%,-10%
COc1ccc(/C=N/Nc2nnc(Cc3ccc(OC)c(OC)c3)c(=O)[nH]2)cc1,-1%,-68*,-6%,1%,-5%
COc1cccc(-c2ccc3c(c2)N(Cc2cccc(F)c2)C(=O)C(C)S3)c1 (centres undefined),u,5,-3%,x,-5%
CCOC(=O)C1CCN(c2nc(C)nc3c2oc2ccccc23)CC1,u,-15,-17%,18%,x
SMILES,FMDV antiviral,HCMV inh,Vaccinia Venus,HCV inh,Vaccinia mCherry
O=C(c1cccc(NS(=O)(=O)c2cccc(C(F)(F)F)c2)c1)N1CCOCC1,17%,-62*,-4%,23%,i
CCCCC(=O)Nc1cc(-c2cn3cccnc3n2)ccc1C,-5%,-1,-6%,x,-8%
COc1ccc(NC(=O)C2CCN(Cc3cnn(-c4ccccc4)c3-n3cccc3)CC2)cc1OC,u,12,-29%,u,-13%
COc1ccc(C(=O)NNC(=O)c2ccc3ccccc3n2)cc1,-21%,-88*,u,u,11µM*
COc1ccc(CN2CCNC(=O)C2CC(=O)N(C)C2CCOCC2)cc1OC (centres undefined),0%,30,-5%,x,i
CCN(c1ccc(C)cc1C)S(=O)(=O)c1nnc(NC(=O)C(C)(C)C)s1,-26%,33,-15%,41%,i
CN(C)CCCN(C(=O)/C=C/c1cccs1)c1nc2c(F)cccc2s1,u,u,10µM*,u,10µM*
Cc1ccnc(NCc2cc(Cl)cc(Cl)c2O)c1,-18%,27,-17%,x,i
O=C(O)c1cccc(NS(=O)(=O)c2ccc(S(=O)(=O)N3CCOCC3)cc2)c1,-16%,-76*,x,10%,x
COc1cc2c(O)c3c(c(-c4ccc5c(c4)OCO5)c2cc1OC)C(=O)OC3,x,-96*,u,u,u
CCN(C(=O)CN1C(=O)/C(=C/c2ccccc2F)SC1=S)C1CCS(=O)(=O)C1 (centres undefined),2%,u,x,-1%,x
CC(C)NC(=O)c1ccc(CSc2nc3ccncc3n2Cc2cccc(F)c2)cc1,-11%,7,-2%,x,-5%
C=CCCC(=O)NC1CC(C)(C)Cc2c1cnn2-c1ccc(OC)cc1 (centres undefined),-17%,2,x,1%,x
Nc1c2c(nc3sc4c(c13)CCCCC4)CCCC2,-5%,-71*,10µM*,22µM*,u
COc1ccccc1C(=O)Nc1c(C(=O)N2CCN(c3ccccc3F)CC2)oc2ccccc12,0%,-17,-15%,x,-16%
CCCOc1ccc(C2c3c(oc4ccccc4c3=O)C(=O)N2c2nnc(C(C)C)s2)cc1 (centres undefined),1%,13,1%,x,-5%
COC(=O)[C@H](C)N(Cc1ccc(Cl)c(Cl)c1)S(=O)(=O)CCN1CCCC1,u,-16,u,u,u
COc1cccc(C(C)(O)c2nc(-c3cnc4ccccc4c3)cs2)c1 (centres undefined),u,-62*,-3%,x,9%
CCCc1nc2ccccc2c(C(=O)OCC(=O)N2CCc3ccccc32)c1CC,u,30,-11%,8.9µM*,i
COc1cccc(Oc2cn[nH]c2-c2ccc(OC)cc2O)c1,-17%,-7,u,11µM*,u
CC(C)N(C(=O)[C@H]1CC(CC(=O)NCCc2ccccn2)C(=O)N2CCc3c([nH]c4ccccc34)[C@]12C)C(C)C (some centres undefined),-19%,-15,-23%,-9%,-14%
COC(=O)[C@@]12C[C@@H](CC(=O)NCC3CCCCC3)C(=O)N(Cc3ccccc3)C1=CCC(C)(C)C2,-5%,-26,u,x,u
CCOC(=O)c1cccc(-n2nnc3c(sc4nc(C)c(Br)c(C)c43)c2=O)c1,-4%,u,-5%,x,-12%
CCN(CC)c1ccc(-c2nc3cnccc3n2C)cc1,-18%,11,-5%,11µM*,x
Cc1ccccc1C(=O)Nc1sc2c(c1C(=O)N1CCCCC1)CCC(C)C2 (centres undefined),29%,-12,-6%,x,-15%
COc1ccc2[nH]c(C)c(CCN(Cc3cccs3)C(=S)Nc3ccc(F)cc3)c2c1,-12%,x,-21%,11µM*,u
Oc1c(C(c2ccccc2Cl)N2CCCC2)ccc2cccnc12 (centres undefined),u,-5,u,10µM*,u
Cc1cc(C)cc(OCC(=O)OCC(=O)N(CC(C)C)c2c(N)n(Cc3ccccc3)c(=O)[nH]c2=O)c1,-23%,-30,-8%,24%,i
CCOc1ncccc1C(=O)NNC(=O)c1ccc(NS(=O)(=O)c2cccs2)cc1,39%,42,-5%,1%,-10%
